Compound activity from PubChem BioAssay.
CtBP-E1A inh: CtBP/E1A binding inhibition | AlphaScreen GST-E1A/His-CtBP binding, 1536-well; stronger effect = lower value | activity change, % (test concentration not listed) | actives 0.49% (n = 340,000); in the data active = activity change below about -65%; inconclusive = mostly about -30% to -63%
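AlphaScreen with 125 nM GST-E1A and 125 nM His-CtBP (5X stocks) in Tris pH 8.0, 300 mM NaCl, BSA, Tween 20, TCEP. Compounds preincubated 2 h at 37 deg C, then glutathione donor/nickel acceptor beads added for 1 h at 37 deg C in dark.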
Gal4-VP16 FLuc: Gal4-VP16 reporter inhibition counter-screen | Drosophila S2 Gal4-VP16 UAS-luciferase, luminescence, 20 h | actives 3.5% (n = 310,000) | Potency, µM (top dose mostly 53.6 µM), usual class: inhibitors | AID 2546;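 note: Gal4-VP16 expression switched on by copper sulfate through the metallothionein promoter; nearly all actives have a fitted effect of over 50% in size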
Six1-Eya2 inh: Six1/Eya2 interaction inhibition | AlphaScreen GST-Six1/His-Eya2 binding, biochemical; stronger effect = lower value | actives 0.56% (n = 360,000) | AID 651725 | activity change, % (concentration not given with the values) | Q15475+O00167; in the data active = activity change below about -65%; inconclusive = mostly about -30% to -63%
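AlphaScreen luminescence read after one hour at 37 °C in darkness. Pin-transferred compounds met GST-Six1 and His-Eya2 protein (5X stock 250 nM/500 nM) plus glutathione donor and Ni-chelate acceptor beads (5X, 50 ug/mL).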
RORg inh: ROR gamma (mouse) transcription inhibition; P51450; Potency, µM (titrated, usually from 53.6 µM), actives largely listed as inhibitors; actives 5.4% (n = 310,000); Drosophila S2 Gal4-RORgamma UAS-luciferase reporter, 20 h; note: nearly all actives have a fitted effect of over 60% in size
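Schneider cells (Drosophila), stable Gal4 DBD–ROR gamma + UAS-luc; 1 hr cmpd preincubation; Cu2+ induction 700 uM final; 20 hr ambient; luminescence.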
MBNL1 CUG block: blocks human MBNL1 binding to CUG repeat RNA | TR-FRET MBNL1-His/biotin-(CUG)12 binding, 665/545 ratio | AID 2675 | Potency, µM (doses to about 57.5 µM), hits mostly inhibitors | actives 0.036% (n = 280,000); active = well fitted inhibition curve with a large enough effect in the signal ratio, with a control signal flat, not every such curve was filed as active; inconclusive = small, poorly fitted or top-dose-only effect, or effect the other way, or a change in a side signal; inactive = no such curve, though single readings can be large or run the other way; the % refers to the signal ratio
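Compound titration spanned 92 nM–58 uM against the MBNL1-His/biotin-(CUG)12 complex. After 60 min at room temperature with 5 nM streptavidin-XL665 and 0.055 ng/ul terbium anti-His, ratiometric 665/545 nm emission (Ex 340 nm) normalized to controls.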
CBFb RUNX1 block: inhibitors of human CBF-beta and RUNX1 interaction | Q01196+Q13951 | AlphaScreen CBFb-His/RUNX1-biotin binding, biochemical | Potency, µM (series often up to 59.8 µM), usual class: inhibitors | 230,000 tested, under 10 active | AID 1477
Target sequence (Q01196 whole entry, looked up): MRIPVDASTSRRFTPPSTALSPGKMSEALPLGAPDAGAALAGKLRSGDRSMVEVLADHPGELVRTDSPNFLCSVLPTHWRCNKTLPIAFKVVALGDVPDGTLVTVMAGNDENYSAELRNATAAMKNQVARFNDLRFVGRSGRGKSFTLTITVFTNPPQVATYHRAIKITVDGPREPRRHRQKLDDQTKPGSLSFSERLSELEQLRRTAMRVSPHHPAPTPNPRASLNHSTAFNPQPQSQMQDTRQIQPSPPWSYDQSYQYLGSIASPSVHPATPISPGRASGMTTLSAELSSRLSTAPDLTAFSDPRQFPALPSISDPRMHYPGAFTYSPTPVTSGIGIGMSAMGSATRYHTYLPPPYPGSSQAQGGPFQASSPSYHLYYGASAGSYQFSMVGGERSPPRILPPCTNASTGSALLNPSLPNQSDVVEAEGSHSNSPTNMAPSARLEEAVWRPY
Target sequence (Q13951 whole entry, looked up): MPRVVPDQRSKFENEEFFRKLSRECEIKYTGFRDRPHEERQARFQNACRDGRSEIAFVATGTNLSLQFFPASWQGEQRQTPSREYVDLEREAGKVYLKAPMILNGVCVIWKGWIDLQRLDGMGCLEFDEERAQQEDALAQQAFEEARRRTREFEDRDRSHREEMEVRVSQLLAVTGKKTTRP
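AlphaScreen binding: CBFb-His and RUNX1-biotin (30 nM each) preincubated 20 min, compound added for 15 min, then nickel and streptavidin beads for 90 min, all at room temperature. Disruption of the interaction by any mechanism counts as activity.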
Numbers stand for hits; i = inactive; ? = inconclusive; nt = no result shown; ! = a repeat was not active; [ ] = remark or other dose. Compounds with a hit are over-represented: about 5.5% of the library has one in this group of screens. Unless noted, calls come from the whole dose curve; as a rule, active = well fitted curve in the direction sought with a large enough effect; inconclusive = small, poorly fitted or top-dose-only effect, or another doubt; inactive = no such curve, though single readings can be large; an effect the other way counts as inactive or inconclusive.

SMILES | CtBP-E1A inh | Gal4-VP16 FLuc | Six1-Eya2 inh | RORg inh | MBNL1 CUG block | CBFb RUNX1 block
O=S(=O)(NC(=S)NC1CCCCC1)c1cccs1 | i | i | i | 11µM | i | i
COc1cccc(/C=N/NC(=O)CNC(=O)CCc2ccccc2)c1O | nt | i | -69 | ? | i | i
CCCCCc1nc2sc3c(c2c(=O)n1NC(=O)c1ccc([N+](=O)[O-])cc1)CC(C)(C)OC3 | i | i | i | 22.4µM | i | i
Cc1nc2cnc(N3CCNCC3)nc2n(C2CC2)c1=O | nt | i | nt | i | nt | nt
O=C(O)c1cccc(N/N=C/c2cc(Br)cc(Br)c2O)c1 | ? | i | i | ? | nt | i
COc1ccccc1NS(=O)(=O)c1ccc(C(=O)NCCCn2ccnc2)cc1 | i | nt | i | nt | nt | nt
CC(=O)c1ccc(NC(=S)Nc2cccc(S(=O)(=O)Nc3c(C)n(C)n(-c4ccccc4)c3=O)c2)cc1 | i | i | i | i | i | i
NNC(=S)NC1CCS(=O)(=O)C1 (configuration not stated) | i | 4.5µM | i | 2.8µM | i | i
COCCn1c(=O)[nH]c2cc(C(=O)Nc3cc(C)cc(C)c3)ccc2c1=O | i | i | i | i | i | nt
O=C(Nc1ncc(Cc2ccccc2)s1)C1COc2ccccc2O1 (configuration not stated) | i | 2µM | i | 10µM | i | i
O=C(N/N=C\c1cc(Br)c(Br)o1)c1cncc(Br)c1 | i | 2µM | i | 1.4µM | i | i
Cc1[nH]c2ccc3ccccc3c2c(=O)c1C/C=C/Cl | i | i | i | ? | i | nt
O=C(NCC1COCCO1)c1ccc2nc(Cc3cccc(Cl)c3)oc2c1 (configuration not stated) | i | i | i | i | i | nt
Cc1ccnc(N2CCCC(C(=O)Nc3cccc(C)c3C)C2)n1 (configuration not stated) | i | i | i | i | i | nt
O=C(N/N=C/C=C\c1ccco1)c1ccccn1 | i | i | -88 | i | i | ?
CC(=O)c1ccc(OCc2ccc(Oc3c(Cl)cccc3[N+](=O)[O-])cc2)cc1 | i | 20µM | i | ? | nt | i
Clc1ccc(OCCN2CCN(c3ncnc4sccc34)CC2)cc1 | i | 0.631µM | i | ? | i | i
Cc1ccc(NC(=O)CN(C)C2CCCCC2)cc1Br | i | i | i | i | i | i
Nc1nc2ccc(Cl)cc2o1 | i | nt | i | nt | nt | nt
NC(=NCCCCCCN=C(N)/N=C(\N)Nc1ccc(Cl)cc1)/N=C(\N)Nc1ccc(Cl)cc1 | i | 16µM! | i | ? | i | i
COc1ccc(C)cc1NC(=O)CN1CCN(c2ccccc2F)CC1 | i | i | i | i | i | i
COC(=O)[C@@]12C[C@@H](CC(=O)NCc3ccc(C)o3)C(=O)N(Cc3ccco3)C1=CCC(C)(C)C2 | i | nt | i | nt | nt | nt
NS(=O)(=O)C#Cc1ccccc1 | nt | ? | nt | 5.6µM | nt | i
CCN(CC)CC(=O)Nc1nc(-c2ccc(Cl)cc2)cs1 | i | 20µM | i | 8.9µM | i | i
CCC(CC)C(=O)N(C)c1c(C)nc2c(OCc3cccc(Cl)c3)cccn12 | i | nt | i | nt | nt | nt
SMILES | CtBP-E1A inh | Gal4-VP16 FLuc | Six1-Eya2 inh | RORg inh | MBNL1 CUG block | CBFb RUNX1 block
Cc1ccccc1N=CC1=C(O)c2ccccc2C1=O | i | 1.3µM | i | 0.2µM | i | i
O=C(Nc1ccccc1-c1ccccc1)C(c1ccccc1)c1ccccc1 | i | i | i | i | nt | i
Cc1cc(NC(=O)NC(=O)c2ccc(F)cc2F)n[nH]1 | i | ? | i | 8.9µM | i | i
CC(C)CN(C(=O)COC(=O)CN1C(=O)c2ccccc2C1=O)c1c(N)n(Cc2ccccc2)c(=O)[nH]c1=O | i | nt | i | nt | nt | nt
COc1ccccc1-n1c(-c2cn(C)nc2C)n[nH]c1=S | i | i | i | i | i | i
COc1ccc(C(=O)NC2CC2)cc1OC1CCN(Cc2ccc(F)cc2)CC1 | i | i | i | i | i | nt
N#CCCS(=O)(=O)c1nnnn1-c1ccccc1 | nt | 4.47µM | nt | 2.82µM | i | i
Nc1ccc(C#Cc2ccccc2)cc1 | i | i | i | i | i | i
O=C(N/N=C/c1ccccc1)C(O)c1ccccc1 (configuration not stated) | i | i | i | i[1.91 µM] | i | nt
Cn1cccc1CNC(=S)Nc1ccccc1Cl | i | i | i | 6.3µM | i | i
CCn1c(=S)[nH]c2scc(-c3cccs3)c2c1=O | i | 3.16µM | i | 0.708µM | i | i
CCc1cc(-c2n[nH]c(C)c2-c2ccc3c(c2)OCCO3)c(O)cc1O | nt | ? | nt | 13µM | nt | i
COc1ccccc1Nc1nc(-c2c(C)nc3ncccn23)cs1 | -92 | i | -85 | i | i | i
COc1ccc(C)cc1S(=O)(=O)NCCC1=CCCCC1 | i | 11µM | i | i | i | i
C/C(=N\NC(=O)c1nc2ccccn2c1C)c1cc2ccccc2o1 | ? | ? | i | 13µM | ? | i
CN(CC(=O)Nc1ccc(F)cc1)C(=O)COC(=O)CNC(=O)c1ccc(Cl)cc1Cl | i | nt | i | nt | nt | nt
CC1=NN(C(N)=S)C(=O)C1N=Nc1ccc(C)c(Br)c1 (configuration not stated) | nt | 2.82µM | i | 0.708µM | i | nt
O=C(N/N=C/c1ccc(Cl)cc1Cl)c1cccc(N2CCCC2=O)c1 | i | i | i | i | i | nt
COc1ccc(CC(=O)NNC2=Nc3cccc4cccc2c34)cc1OC | nt | i | i | ? | i | i
Clc1ccc(-n2cc(COCc3ccccc3)nn2)cc1 | i | ? | i | ? | i | i
C[C@H](NC(=O)N1CCc2nc(COc3ccccc3)c3c(c2C1)CO[C@@H](C)C3)c1ccccc1 | nt | nt | nt | nt | nt | i[13.1 µM]
c1cncc(-c2nc3cc4ccccc4cc3[nH]2)c1 | i | ? | i | ? | ? | i
CC[C@H]1C(c2cccc(Cl)c2)=NN(c2ccccc2)[C@@H]1CO | nt | 32µM | nt | ? | nt | ?
CCOC(=O)C1=C(C)NC(C)=C(C(=O)OCC)C1C(=O)OCC(=O)NC1CCCCC1 | i | nt | i | nt | nt | nt
O=C(N/N=C/c1ccccc1Br)c1cccc(S(=O)(=O)N2CCOCC2)c1 | i | nt | i | nt | nt | nt
Cc1cccc(NC(=S)NCCN2CCOCC2)c1 | i | ? | i | ? | ? | i
Cc1ccc2cccc(N=Cc3c(C)[nH]n(-c4ccccc4)c3=O)c2n1 | i | 1µM | i | 1µM | ? | i
